Assay outcomes deposited in PubChem BioAssay by National Center for Advancing Translational Sciences (NCATS).
Mito fusion act: mitochondrial division inhibition or fusion activation. Potency, µM (highest dose often 46.1 µM), hits mostly activators. S. cerevisiae fusion-defective mutant growth rescue, CellTiterGlo 48 h. 320,000 compounds, 0.23% hits. AID 485298; further: nearly all actives have a fitted effect of over 45% in size
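Growth-rescue viability read-out: after 48 h at the non-permissive 37C in glycerol/ethanol YPEG, yeast mitochondrial fusion mutants are measured by CellTiterGlo luminescence; compounds (23 nl pinned per well) restoring growth score as division inhibitors or fusion activators.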
AT treatment: potential ataxia-telangiectasia treatments restoring KAP-1 phosphorylation; Potency, µM (titrated, usually from 57.5 µM), most hits filed as activators; 320,000 compounds, 0.19% hits; F2112 A-T fibroblasts, KAP-1 phosphorylation AlphaLISA; neocarzinostatin DNA damage 30 min before lysis; further: nearly all actives have a fitted effect of over 45% in size
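ATM-like activity read as KAP-1 phosphorylation via AlphaLISA donor/acceptor antibody pairs after lysis and 6 hr at 25C. Cells were ATM-null patient fibroblasts (F2112, hTERT), dosed 60 min, then exposed to the DSB inducer NCS for 30 min.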
a7 integrin act: activators of alpha7 integrin expression for muscular dystrophy. alpha7betagal myoblasts, beta-gal FDG fluorescence, 48 h. Potency, µM (series often up to 38.3 µM), usual class: activators. 350,000 compounds, 0.064% hits; further: nearly all actives have a fitted effect of over 60% in size
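alpha7betagal+/- myoblasts (passage 13, 250/well) treated 48 h at 37C with compounds at 1:260 dilution of DMSO stock. Lysed, then beta-galactosidase activity read as FDG fluorescence (ex 480/em 540) after 30 min, with pre-read for autofluorescence.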
SW480 rereplic: induces DNA re-replication in SW480 colon adenocarcinoma cells | SW480 DNA re-replication, Hoechst DNA content imaging, 48 h | Potency, µM (series often up to 46.1 µM), most hits filed as activators | 340,000 compounds, 1.8% hits; further: nearly all actives have a fitted effect of over 55% in size
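Compounds, transferred as 23 nL by pin tool, were incubated with cells for 48 hr; DNA content per nucleus was then quantified by Hoechst staining and fluorescence plate imaging.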
MCF10A rereplic: DNA re-replication induction in MCF 10a cells | Potency, µM (series often up to 46.1 µM), usual class: activators | AID 624296 | MCF 10A DNA re-replication, Hoechst nuclear intensity, 48 h | 350,000 compounds, 2.9% hits; further: nearly all actives have a fitted effect of over 50% in size
Of the large screens only hits and unclear results are named; the others gave an inactive call. In the library only some 4.2% were active in any assay of this set; here they are far more common. The call rests on the fitted dose curve; in most records, active means well fitted activation curve with a large enough effect; inconclusive means small, poorly fitted or top-dose-only effect; inactive means no such curve, though single readings can be large or run the other way.

Cc1ccc(/C=C/C(=O)Nc2ccc([N+](=O)[O-])cc2)o1	none
COc1cc(OC)c(OC)cc1/C=C1\CC(C)C/C(=C\c2cc(OC)c(OC)cc2OC)C1=O (stereo not drawn)	SW480 rereplic inconclusive, MCF10A rereplic 16.4µM
O=C(Cc1cccc(NC(=O)C2CCN(C(=O)CCc3ccccc3)CC2)c1)Nc1cccc(C(=O)N2CCCC2)c1	none
Cc1ccc(-n2c(C)c3c(C)nnc(C)c3c2C)cc1N	none
CC(=O)c1ccc(OCc2cc(C(=O)N(C)CC3COc4ccccc4O3)no2)cc1 (stereo not drawn)	none (no result: Mito fusion act, AT treatment, SW480 rereplic, MCF10A rereplic)
CCOC(=O)c1sc2nc(C)nc(N3CCCCC3C)c2c1C (stereo not drawn)	AT treatment inconclusive, MCF10A rereplic 18µM
CN(C(=O)COc1ccc2c(-c3ccccc3)cc(=O)oc2c1)C1CCS(=O)(=O)C1 (stereo not drawn)	SW480 rereplic 13µM, MCF10A rereplic inconclusive
Cc1ccc(C)c(S(=O)(=O)N2CCN(c3nc(-c4cccnc4)nc4ccccc34)CC2)c1	Mito fusion act inconclusive, MCF10A rereplic 0.65µM
N/N=C(\c1ccccc1)C12CN3CN(CN(C3)C1)C2	MCF10A rereplic inconclusive (no result: AT treatment)
COc1ccc(C(=O)c2ccc(N3CCOCC3)cc2)c(OC)c1	none
O=C(NCC1CCCO1)/C(=C/c1ccccc1F)NC(=O)c1ccccc1 (stereo not drawn)	a7 integrin act inconclusive
CCOC(=O)c1c(-c2ccccc2)csc1/N=C/C1C(=O)CCCC1=O	SW480 rereplic inconclusive, MCF10A rereplic inconclusive
O=C(CCC1CCCN(C(=O)c2ccco2)C1)NCc1ccccc1F (stereo not drawn)	none
CCOC(=O)c1c(C)oc2ccc(OCc3cc(C(=O)OC)oc3C)cc12	MCF10A rereplic 6.5µM
COc1ccccc1CC(=O)Nc1cccc(C)n1	none
O=C(NC(=O)N1CCN(c2cccc(Cl)c2)CC1)c1ccc(Cl)cc1	MCF10A rereplic 5.2µM
COc1ccc(S(=O)(=O)Nc2ccccc2C)cc1	SW480 rereplic 13µM, MCF10A rereplic 21µM
CCN(CC)S(=O)(=O)c1cccc(C(=O)N/N=C/c2ccc([N+](=O)[O-])o2)c1	SW480 rereplic 21µM, MCF10A rereplic inconclusive
CN(Cc1cccnc1)Cc1cn[nH]c1-c1ccc(-c2ccccc2)cc1	MCF10A rereplic inconclusive
O=C1c2ccccc2C2=Nc3ccccc3SC(c3cccc(F)c3)C12 (stereo not drawn)	SW480 rereplic inconclusive, MCF10A rereplic 12µM
COc1ccc(NC(=O)C2CCCN(S(=O)(=O)c3cccc4nonc34)C2)cc1 (stereo not drawn)	SW480 rereplic inconclusive, MCF10A rereplic 15µM
CCn1cc(CN2CCCC(C(=O)c3ccc(-c4ccccc4)cc3)C2)cn1 (stereo not drawn)	SW480 rereplic inconclusive, MCF10A rereplic inconclusive
CN(CC(=O)Nc1ccccc1Oc1ccccc1)Cc1ccccc1F	MCF10A rereplic 8.2µM
CCC(C)(C)NC(=O)C1CCCN(S(=O)(=O)c2ccc3c(c2)CC(C)N3C(=O)C2CC2)C1 (stereo not drawn)	Mito fusion act 11.2µM, MCF10A rereplic inconclusive
Cc1n[nH]c(C)c1CN(C)C(=O)C1CCC(=O)N(CCc2cccc(F)c2)C1 (stereo not drawn)	none
Cc1nn(C)c(Cl)c1CN1CCCC(CCC(=O)NCc2ccccc2F)C1 (stereo not drawn)	none
COc1ccc(NC(=O)c2ccccc2NS(=O)(=O)c2ccc(CNC(C)=O)cc2)c(OC)c1	MCF10A rereplic 5.2µM
O=C(NCCc1ccc(C(F)(F)F)cc1)C1CCC(=O)N(CCCN2CCCC2=O)C1 (stereo not drawn)	none
CCCSc1nc2c3c(sc2c(=O)[nH]1)CC(C)(CC)OC3 (stereo not drawn)	none
NC(=O)c1nsc(C(=O)N(c2ccccc2)C(C(=O)NC2CCCCC2)c2ccc(O)cc2)c1N (stereo not drawn)	SW480 rereplic inconclusive
CCCCOC(=O)c1sc2nc(C)cc(C)c2c1N	SW480 rereplic inconclusive, MCF10A rereplic inconclusive
CCOC(=O)c1c(NC(=O)CSc2nnnn2-c2ccc3c(c2)OCCO3)sc(C)c1C	MCF10A rereplic 18.4µM
COc1cc(CNc2ccc(N3CCCC3)cc2)cc(Cl)c1OC	SW480 rereplic inconclusive, MCF10A rereplic 23µM
Cc1cccc(NC(=O)C2CCCN(S(=O)(=O)c3cccc4nsnc34)C2)c1 (stereo not drawn)	SW480 rereplic inconclusive, MCF10A rereplic 15µM
CCOCCCNC(=O)c1cc2c(-c3ccc(Cl)cc3)nn(C)c2s1	none
COc1cc(-c2nnc(COC(=O)c3ccc([N+](=O)[O-])o3)o2)cc(OC)c1OC	none (no result: Mito fusion act, AT treatment, SW480 rereplic, MCF10A rereplic)
Cc1ccc(CNC(=O)Cc2ccc(-n3c(=O)[nH]c4ccsc4c3=O)cc2)cc1	SW480 rereplic 6.5µM, MCF10A rereplic 2.1µM
O=C(c1ccc(Cn2c(=S)[nH]c3ccc(Br)cc3c2=O)cc1)N1CCN(C2CCCCC2)CC1	SW480 rereplic inconclusive, MCF10A rereplic inconclusive
CC(C)c1ccc(NC(=S)NCCc2c[nH]c3ccccc23)cc1	MCF10A rereplic 15µM
COc1ccc2c(c1)c1ncn(Cc3ccc(F)cc3)c(=O)c1n2C	none
CCOC(=O)CC(=O)CSc1nc(CC)c(C)cc1C#N	SW480 rereplic 23µM
C=C(CN(C)C)C(=O)c1cc(C)ccc1C	SW480 rereplic 5.8µM, MCF10A rereplic 2.6µM (no result: Mito fusion act, AT treatment)
CC(C)Nc1nc(NC(C)C)nc(N(C#N)CCOc2ccc(Cl)cc2Cl)n1	SW480 rereplic inconclusive, MCF10A rereplic 18µM (no result: AT treatment)
CN(C)S(=O)(=O)c1ccc(Cl)c(NC(=O)CSc2nc3c(cc2C#N)C(=O)CCC3)c1	SW480 rereplic 2.59µM, MCF10A rereplic inconclusive
CC(C)c1ccc(CN2CCN(C(=O)CCl)CC2)cc1	SW480 rereplic inconclusive, MCF10A rereplic 6.51µM
CN(C(=O)CCl)C1CCCc2ccccc21 (stereo not drawn)	SW480 rereplic 2.3µM, MCF10A rereplic inconclusive
COc1ccc(-n2c(=O)[nH]c3cc(C(=O)NCCc4ccc(Cl)cc4)ccc3c2=O)cc1OC	SW480 rereplic inconclusive, MCF10A rereplic 15µM
N#Cc1c(-c2ccc(Cl)cc2)c(-c2ccc(Cl)cc2)nn(CCO)c1=O	SW480 rereplic inconclusive, MCF10A rereplic inconclusive (no result: Mito fusion act, AT treatment)
Cc1ccc(S(=O)(=O)N2CCN(C(=O)C3CCN(C(=O)c4ccccc4C)CC3)CC2)cc1C	none
CCN(C[C@H]1N[C@@](CC)(C(=O)OC)[C@H]2C(=O)N(C)C(=O)[C@@H]12)S(=O)(=O)c1ccccc1	none (no result: Mito fusion act)
S=C(S)OC1CC2CC1C1CCCC21 (stereo not drawn)	Mito fusion act 18µM, SW480 rereplic inconclusive, MCF10A rereplic inconclusive (no result: AT treatment, a7 integrin act)
O=C(CNc1ccccc1)N/N=C/c1ccc([N+](=O)[O-])o1	none
